This passage reports binding signal results from PMC7862700, “An all-to-all approach to the identification of sequence-specific readers for epigenetic DNA modifications on cytosine”.

Common to all, as to assay: DAPPL (digital affinity profiling via proximity ligation, sequencing); 10 mM Tris-HCl pH 7.5, 50 mM NaCl, 1 mM DTT, 4% glycerol, room temperature, 30 min; GST-TFs on glutathione beads, 16-mer random dsDNA library, 0.1% formaldehyde crosslink after washing; high values mean tight binding
What all share (details): protein: recombinant; tags: N-terminal GST; dsDNA, one strand shown

Assay [1] deals with T1, ELK1 (Homo sapiens, UniProt P19419 1-428).
T1 sequence: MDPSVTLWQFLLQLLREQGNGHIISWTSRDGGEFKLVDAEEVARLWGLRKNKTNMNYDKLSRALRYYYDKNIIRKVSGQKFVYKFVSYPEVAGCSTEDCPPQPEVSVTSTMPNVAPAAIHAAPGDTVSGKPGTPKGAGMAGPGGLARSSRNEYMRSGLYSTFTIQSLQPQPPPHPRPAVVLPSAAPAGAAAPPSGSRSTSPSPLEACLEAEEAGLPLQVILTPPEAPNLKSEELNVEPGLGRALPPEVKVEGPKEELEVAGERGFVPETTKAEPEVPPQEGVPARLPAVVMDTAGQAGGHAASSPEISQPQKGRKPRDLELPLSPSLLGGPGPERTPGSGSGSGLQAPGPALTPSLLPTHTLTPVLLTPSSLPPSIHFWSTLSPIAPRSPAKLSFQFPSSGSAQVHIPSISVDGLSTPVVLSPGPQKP
In a few lines:
(§1)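 The binding signal reported is, for every hexamer, its read frequency for a factor over its read frequency for the tag-only sample. Reads came from pools of yeast-expressed, GST-fused human transcription factors on glutathione beads, barcoded with DNA and mixed with that sample, which were incubated with 200 nmole of a random double-stranded 16-mer DNA library in Tris/NaCl/DTT/glycerol buffer at room temperature for 30 min. After washing, the pools were crosslinked with 0.1% formaldehyde, proximity-ligated with BsaI/T4 ligase for 1 h at 37 °C, PCR-amplified and sequenced on an Illumina NextSeq500.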

Assay [2] deals with T2, GABPA (Homo sapiens, UniProt Q06546 1-454).
T2 sequence: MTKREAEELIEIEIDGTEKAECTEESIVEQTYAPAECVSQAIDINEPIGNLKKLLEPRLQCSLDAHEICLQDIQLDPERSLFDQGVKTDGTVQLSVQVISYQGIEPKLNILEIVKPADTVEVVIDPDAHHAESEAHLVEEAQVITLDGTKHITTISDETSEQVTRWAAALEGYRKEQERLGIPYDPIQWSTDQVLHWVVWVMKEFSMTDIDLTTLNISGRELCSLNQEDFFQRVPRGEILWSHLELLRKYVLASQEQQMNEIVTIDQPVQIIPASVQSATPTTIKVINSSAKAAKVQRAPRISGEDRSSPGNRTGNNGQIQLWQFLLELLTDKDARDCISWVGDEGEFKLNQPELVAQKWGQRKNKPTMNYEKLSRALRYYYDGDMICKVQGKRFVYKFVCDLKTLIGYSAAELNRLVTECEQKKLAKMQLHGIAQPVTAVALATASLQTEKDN
In a few lines:
as §1

Assay [3] has as its target T3, ERG (Homo sapiens, UniProt P11308 1-479).
T3 sequence: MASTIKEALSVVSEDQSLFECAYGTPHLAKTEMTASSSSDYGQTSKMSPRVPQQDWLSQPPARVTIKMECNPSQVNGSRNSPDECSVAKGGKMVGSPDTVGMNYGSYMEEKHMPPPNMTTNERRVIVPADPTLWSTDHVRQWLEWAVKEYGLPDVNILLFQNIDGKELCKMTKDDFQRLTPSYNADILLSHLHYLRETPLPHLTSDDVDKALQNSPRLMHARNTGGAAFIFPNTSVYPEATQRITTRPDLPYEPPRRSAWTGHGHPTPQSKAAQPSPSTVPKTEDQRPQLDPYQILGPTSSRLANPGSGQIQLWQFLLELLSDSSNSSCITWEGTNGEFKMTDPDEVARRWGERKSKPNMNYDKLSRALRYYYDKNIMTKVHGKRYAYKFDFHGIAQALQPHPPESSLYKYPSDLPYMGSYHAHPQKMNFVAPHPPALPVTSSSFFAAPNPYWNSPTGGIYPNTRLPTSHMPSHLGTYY
In a few lines:
as §1

The target in assay [4] is T4, EHF (Homo sapiens, UniProt Q9NZC4 1-300).
T4 sequence: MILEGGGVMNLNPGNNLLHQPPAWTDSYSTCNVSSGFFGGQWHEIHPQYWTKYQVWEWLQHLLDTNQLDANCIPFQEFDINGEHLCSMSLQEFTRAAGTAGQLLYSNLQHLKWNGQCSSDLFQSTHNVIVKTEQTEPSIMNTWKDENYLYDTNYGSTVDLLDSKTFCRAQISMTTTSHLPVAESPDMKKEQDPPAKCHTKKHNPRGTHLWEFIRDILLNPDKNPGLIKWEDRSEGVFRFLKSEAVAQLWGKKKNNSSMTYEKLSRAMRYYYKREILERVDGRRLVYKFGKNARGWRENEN
In a few lines:
as §1

Assay [5] concerns the target SPIB (Homo sapiens, UniProt Q01892 1-262). In a few lines:
as §1

Assay [6] has as its target ETV5 (Homo sapiens, UniProt P41161 1-510). In outline:
as §1

In assay [7] the target is T5, ELF3 (Homo sapiens, UniProt P78545 1-371).
T5 sequence: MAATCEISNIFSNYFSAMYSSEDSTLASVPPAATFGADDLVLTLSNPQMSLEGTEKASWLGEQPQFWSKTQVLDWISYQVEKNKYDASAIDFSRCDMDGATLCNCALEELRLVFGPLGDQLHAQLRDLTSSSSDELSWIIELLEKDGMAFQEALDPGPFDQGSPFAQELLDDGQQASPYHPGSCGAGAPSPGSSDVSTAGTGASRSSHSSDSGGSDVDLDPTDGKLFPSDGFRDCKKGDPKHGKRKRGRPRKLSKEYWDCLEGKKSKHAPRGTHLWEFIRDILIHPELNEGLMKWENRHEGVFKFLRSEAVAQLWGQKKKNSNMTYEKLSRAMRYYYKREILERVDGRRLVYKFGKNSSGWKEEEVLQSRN
In outline: as §1

Assay [8] deals with T6, ERF (Homo sapiens, UniProt P50548 1-548).
T6 sequence: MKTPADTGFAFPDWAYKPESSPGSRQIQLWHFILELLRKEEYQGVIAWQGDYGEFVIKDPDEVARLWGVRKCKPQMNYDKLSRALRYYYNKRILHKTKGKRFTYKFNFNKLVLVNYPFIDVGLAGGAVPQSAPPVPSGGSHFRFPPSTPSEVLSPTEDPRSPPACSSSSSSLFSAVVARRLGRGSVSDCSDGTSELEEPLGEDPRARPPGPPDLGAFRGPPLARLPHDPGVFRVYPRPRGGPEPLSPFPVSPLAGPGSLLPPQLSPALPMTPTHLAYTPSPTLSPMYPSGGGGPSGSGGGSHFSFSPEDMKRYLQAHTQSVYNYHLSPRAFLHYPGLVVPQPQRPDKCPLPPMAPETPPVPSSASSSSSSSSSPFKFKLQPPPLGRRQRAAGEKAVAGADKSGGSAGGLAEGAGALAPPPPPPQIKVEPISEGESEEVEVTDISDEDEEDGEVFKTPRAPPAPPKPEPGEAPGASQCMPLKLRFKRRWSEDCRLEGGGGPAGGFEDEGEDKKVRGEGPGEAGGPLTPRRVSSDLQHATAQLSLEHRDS
In a few lines:
as §1

The target of assay [9] is T7, ETV3L (Homo sapiens, UniProt Q6ZN32 1-361).
T7 sequence: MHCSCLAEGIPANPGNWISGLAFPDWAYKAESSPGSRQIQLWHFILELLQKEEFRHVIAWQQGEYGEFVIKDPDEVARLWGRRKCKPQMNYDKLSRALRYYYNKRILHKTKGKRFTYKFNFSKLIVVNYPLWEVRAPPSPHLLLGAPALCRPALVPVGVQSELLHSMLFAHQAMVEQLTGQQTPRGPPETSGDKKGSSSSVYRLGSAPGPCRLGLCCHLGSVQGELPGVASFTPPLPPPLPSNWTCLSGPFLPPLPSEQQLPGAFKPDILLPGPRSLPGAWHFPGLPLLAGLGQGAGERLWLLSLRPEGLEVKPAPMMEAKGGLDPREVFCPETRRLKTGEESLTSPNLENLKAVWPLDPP
In a few lines:
as §1

Assay [10] deals with T8, SPDEF (Homo sapiens, UniProt O95238 1-335).
T8 sequence: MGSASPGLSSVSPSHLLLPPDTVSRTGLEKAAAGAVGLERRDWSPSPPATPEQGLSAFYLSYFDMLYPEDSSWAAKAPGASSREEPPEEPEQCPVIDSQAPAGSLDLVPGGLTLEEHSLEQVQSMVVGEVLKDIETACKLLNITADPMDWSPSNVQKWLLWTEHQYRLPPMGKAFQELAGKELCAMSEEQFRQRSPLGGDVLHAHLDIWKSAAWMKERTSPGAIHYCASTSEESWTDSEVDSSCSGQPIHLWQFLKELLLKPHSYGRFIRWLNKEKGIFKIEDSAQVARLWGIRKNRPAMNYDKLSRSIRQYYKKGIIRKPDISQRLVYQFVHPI
In outline:
as §1

Assay [11] addresses T9, ETV7 (Homo sapiens, UniProt Q9Y603 1-341).
T9 sequence: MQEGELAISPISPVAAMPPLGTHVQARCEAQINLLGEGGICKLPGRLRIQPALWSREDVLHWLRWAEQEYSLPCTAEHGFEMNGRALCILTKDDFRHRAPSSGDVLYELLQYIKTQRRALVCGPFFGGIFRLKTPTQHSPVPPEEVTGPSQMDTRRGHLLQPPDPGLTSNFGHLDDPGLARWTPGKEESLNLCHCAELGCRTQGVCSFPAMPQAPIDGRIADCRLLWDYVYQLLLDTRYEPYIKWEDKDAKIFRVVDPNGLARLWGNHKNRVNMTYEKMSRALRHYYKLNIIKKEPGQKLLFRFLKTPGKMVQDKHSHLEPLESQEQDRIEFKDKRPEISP
In outline: as §1

The target in assay [12] is T10, ETV3 (Homo sapiens, UniProt P41162-2 1-143).
T10 sequence: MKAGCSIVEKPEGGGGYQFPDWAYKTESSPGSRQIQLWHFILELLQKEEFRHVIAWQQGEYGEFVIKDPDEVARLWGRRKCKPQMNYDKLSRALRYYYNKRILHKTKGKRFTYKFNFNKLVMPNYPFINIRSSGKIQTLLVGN
In a few lines: as §1

Assay [13] has as its target ETV6 (Homo sapiens, UniProt P41212 1-452). In outline: as §1
In assay [14] the target is T11, ELK4 (Homo sapiens, UniProt P28324-2 1-405).
T11 sequence: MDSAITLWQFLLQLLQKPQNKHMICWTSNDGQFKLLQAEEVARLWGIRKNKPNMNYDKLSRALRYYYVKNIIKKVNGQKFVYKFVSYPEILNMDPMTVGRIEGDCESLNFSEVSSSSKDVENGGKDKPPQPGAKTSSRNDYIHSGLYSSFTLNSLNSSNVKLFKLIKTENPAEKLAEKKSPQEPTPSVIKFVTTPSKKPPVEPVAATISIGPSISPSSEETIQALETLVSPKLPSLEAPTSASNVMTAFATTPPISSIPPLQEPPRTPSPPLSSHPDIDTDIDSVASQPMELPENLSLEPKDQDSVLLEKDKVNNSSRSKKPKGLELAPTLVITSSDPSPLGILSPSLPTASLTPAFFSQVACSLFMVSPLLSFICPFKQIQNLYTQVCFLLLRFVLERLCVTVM
In a few lines:
as §1

Assay [15] has as its target ETV1 (Homo sapiens, UniProt P50549 1-477). In outline:
as §1

For assay [16], the target named is T12, ETS2 (Homo sapiens, UniProt P15036 1-469).
T12 sequence: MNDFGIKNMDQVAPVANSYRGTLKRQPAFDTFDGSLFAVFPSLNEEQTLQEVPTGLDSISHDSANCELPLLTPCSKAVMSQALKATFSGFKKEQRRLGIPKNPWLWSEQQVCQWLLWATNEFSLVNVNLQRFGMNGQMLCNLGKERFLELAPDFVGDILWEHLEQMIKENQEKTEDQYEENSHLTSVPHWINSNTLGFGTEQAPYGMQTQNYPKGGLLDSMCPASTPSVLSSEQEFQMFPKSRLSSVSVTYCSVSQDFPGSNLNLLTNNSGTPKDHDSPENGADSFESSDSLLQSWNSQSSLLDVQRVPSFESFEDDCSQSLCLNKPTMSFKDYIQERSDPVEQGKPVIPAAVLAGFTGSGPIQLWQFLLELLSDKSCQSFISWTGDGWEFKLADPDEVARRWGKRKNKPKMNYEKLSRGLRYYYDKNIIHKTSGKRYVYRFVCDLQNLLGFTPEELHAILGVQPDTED
In a few lines:
as §1

Sequence of SPIB (Q01892 whole entry): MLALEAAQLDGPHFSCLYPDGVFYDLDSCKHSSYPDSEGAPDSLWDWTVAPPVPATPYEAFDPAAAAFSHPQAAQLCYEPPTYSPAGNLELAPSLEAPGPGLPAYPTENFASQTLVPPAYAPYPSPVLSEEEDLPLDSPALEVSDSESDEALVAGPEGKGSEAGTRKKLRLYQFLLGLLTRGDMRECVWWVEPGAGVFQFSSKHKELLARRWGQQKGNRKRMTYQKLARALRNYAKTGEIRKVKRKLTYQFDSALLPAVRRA
Sequence of ETV5 (P41161 whole entry): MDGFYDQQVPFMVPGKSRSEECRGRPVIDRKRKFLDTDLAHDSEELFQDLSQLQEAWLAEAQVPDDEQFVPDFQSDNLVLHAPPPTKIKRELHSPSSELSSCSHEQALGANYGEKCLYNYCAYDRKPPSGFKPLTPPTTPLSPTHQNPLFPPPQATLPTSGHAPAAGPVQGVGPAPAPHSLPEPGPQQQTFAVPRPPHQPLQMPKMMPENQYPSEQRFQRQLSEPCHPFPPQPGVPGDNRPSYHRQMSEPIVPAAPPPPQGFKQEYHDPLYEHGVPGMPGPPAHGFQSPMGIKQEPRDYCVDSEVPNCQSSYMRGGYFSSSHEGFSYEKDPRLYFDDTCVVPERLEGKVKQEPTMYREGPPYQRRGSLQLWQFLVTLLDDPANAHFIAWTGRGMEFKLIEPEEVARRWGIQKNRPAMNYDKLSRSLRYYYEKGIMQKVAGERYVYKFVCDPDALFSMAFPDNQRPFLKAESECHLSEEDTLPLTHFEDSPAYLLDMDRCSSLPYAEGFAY
Sequence of ETV6 (P41212 whole entry): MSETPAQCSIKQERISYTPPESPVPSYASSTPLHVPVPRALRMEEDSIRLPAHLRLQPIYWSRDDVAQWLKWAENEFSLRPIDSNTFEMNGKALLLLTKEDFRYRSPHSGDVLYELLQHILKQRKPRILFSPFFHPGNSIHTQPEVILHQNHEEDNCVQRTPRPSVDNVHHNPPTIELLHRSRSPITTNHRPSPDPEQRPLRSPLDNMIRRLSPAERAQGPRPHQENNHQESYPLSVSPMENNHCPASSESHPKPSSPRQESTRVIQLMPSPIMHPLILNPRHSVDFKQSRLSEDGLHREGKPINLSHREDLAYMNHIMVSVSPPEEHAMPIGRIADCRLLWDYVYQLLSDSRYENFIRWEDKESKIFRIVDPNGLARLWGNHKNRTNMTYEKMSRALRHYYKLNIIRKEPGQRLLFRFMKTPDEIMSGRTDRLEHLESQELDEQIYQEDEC
Sequence of ETV1 (P50549 whole entry): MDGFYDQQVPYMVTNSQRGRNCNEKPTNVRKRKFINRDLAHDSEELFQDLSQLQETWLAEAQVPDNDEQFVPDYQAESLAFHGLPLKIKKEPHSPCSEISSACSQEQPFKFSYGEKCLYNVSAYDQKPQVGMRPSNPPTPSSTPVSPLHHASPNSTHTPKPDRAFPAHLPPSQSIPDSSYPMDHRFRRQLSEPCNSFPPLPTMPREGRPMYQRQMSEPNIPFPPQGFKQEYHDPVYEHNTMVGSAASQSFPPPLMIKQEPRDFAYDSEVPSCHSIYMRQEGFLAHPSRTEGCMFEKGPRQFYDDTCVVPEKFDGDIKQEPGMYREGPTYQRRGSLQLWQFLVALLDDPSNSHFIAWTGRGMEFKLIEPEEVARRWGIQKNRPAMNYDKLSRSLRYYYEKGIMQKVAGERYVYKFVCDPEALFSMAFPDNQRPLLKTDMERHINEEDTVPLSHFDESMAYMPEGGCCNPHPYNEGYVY

With GGGAAA, the binding signal in [1] was 1.05 fold enrichment (6-mer frequency, TF over GST control); in assay [2] it was 1.02 fold enrichment (6-mer frequency, TF over GST control); in assay [3], 1.03 fold enrichment (6-mer frequency, TF over GST control); in assay [4], 1.07 fold enrichment (6-mer frequency, TF over GST control); in assay [5], 1.1 fold enrichment (6-mer frequency, TF over GST control); in [6], 1.05 fold enrichment (6-mer frequency, TF over GST control). The binding signal in assay [7] is 1.03 fold enrichment (6-mer frequency, TF over GST control); in assay [8], 1.02 fold enrichment (6-mer frequency, TF over GST control); in assay [9], 1.05 fold enrichment (6-mer frequency, TF over GST control); in assay [10] it was 1.01 fold enrichment (6-mer frequency, TF over GST control); in assay [11], 1.12 fold enrichment (6-mer frequency, TF over GST control); in assay [12] it was 1.03 fold enrichment (6-mer frequency, TF over GST control). Besides, the binding signal in assay [13] was 1.22 fold enrichment (6-mer frequency, TF over GST control).
As to TGGAAG, the binding signal in [3] was 1.05 fold enrichment (6-mer frequency, TF over GST control); in [5], 1.11 fold enrichment (6-mer frequency, TF over GST control); in [6], 1.03 fold enrichment (6-mer frequency, TF over GST control); in [14], 1.06 fold enrichment (6-mer frequency, TF over GST control); in assay [15], 1.02 fold enrichment (6-mer frequency, TF over GST control); in assay [16] it was 1.01 fold enrichment (6-mer frequency, TF over GST control). The binding signal in [11] was 1.13 fold enrichment (6-mer frequency, TF over GST control); in [12] it was 1.07 fold enrichment (6-mer frequency, TF over GST control); in assay [13] it was 1.19 fold enrichment (6-mer frequency, TF over GST control).
